In PubChem BioAssay AID1159580 (chemical genetic matrix, 2015):
Hit rate of the full screen: of about 5,500 compounds, about 2,000 (36%) were called active. Another 18% or so got no clear call; they are omitted. Cut-off read from the data, not from the text of the source: active = normalized growth mostly below about 0.91 (no sharp cut-off); inconclusive = no clear call, values can overlap the other calls; inactive = mostly above about 0.92. This is one part of the list.

Assay: chemical genetic growth profiling, strain panel (AID 1159580);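 note: tested at 20 µM; growth read once vehicle control cultures reached saturation at 30 °C; 1 = growth at the plate median or of vehicle wells; lower values mean less growth of the strain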
Details: S. cerevisiae deletion strains, growth OD

Measured: normalized growth

CCCN1CCC[C@@H]2Cc3nc(N)ncc3C[C@H]21
inactive: locus YAL013W, strain DEP1, hits give low values 1.02 | locus YAL040C, strain CLN3, hits give low values 1.01 | locus YCL061C, strain MRC1 (second series), hits give low values 1.01 | locus YDR363W, strain ESC2, hits give low values 0.999 | locus YER002W, strain NOP16, hits give low values 1.02 | locus YMR307W, strain GAS1, hits give low values 0.995 | locus YNL128W, strain TEP1, hits give low values 1.01 | locus YNL175C, strain NOP13, hits give low values 1.02 | locus YNL197C, strain WHI3, hits give low values 1.01 | locus YNL224C, strain SQS1, hits give low values 1.01 | locus YNL322C, strain KRE1, hits give low values 0.999 | locus YOR083W, strain WHI5 (second series), hits give low values 1.01 | locus YPL241C, strain CIN2, hits give low values 1
